Laboratory results from the supplement of paper PMC12636033.
± gives the standard deviation of the averaged measurements. Over roughly 33,000 sequences, “E-score (rank enrichment, -0.5 to 0.5)” has its median near -0.0075; the highest 2% begin near 0.23. The sample as a whole holds a higher share of the highest values than the screen did.

These sequences were tested on WT Max(13-93) synthetic (M65Nle) (assay: PBM 8-mer E-score (E-score (rank enrichment, -0.5 to 0.5)); higher = stronger preferential binding).
Protocol: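 Protein binding microarray (universal PBM chip covering all 10-mers in fixed probe flanks) with chemically synthesized human Max(13-93) bHLH-LZ analogs (not full-length Max) bearing noncanonical residues (hArg, Tha, Aib, Nle at 65) and aromatic Cys staples. Read-out per 8-mer (and its reverse complement): E-score (rank-based enrichment, -0.5 to 0.5) and Z-score of median probe intensity.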

Row | Sequence | PBM 8-mer E-score
1 | ATTAATTC | 0.159 ± 0.18
2 | AGTACACA | 0.163 ± 0.09
3 | CAGCATAC | 0.0204 ± 0.073
4 | GAAACGGC | 0.0668 ± 0.011
5 | ACGTGGTA | 0.347 ± 0.069
6 | AAATTATC | 0.158 ± 0.031
7 | AACACATC | -0.0183 ± 0.028
8 | CGGGCGAA | -0.0278 ± 0.057
9 | GGTCGGAA | -0.0727 ± 0.14
10 | AAGTACAA | 0.225 ± 0.15
11 | CTTAATTA | 0.0675 ± 0.075
12 | CCGTGTCG | -0.151 ± 0.011
13 | GATGTTGA | 0.0902 ± 0.11
14 | CCCGTGAG | -0.0893 ± 0.044
15 | CTCGCGTC | -0.0607 ± 0.017
16 | TTACATAA | 0.136 ± 0.048
17 | TACGTGCA | 0.126 ± 0.094
18 | GAATGGGA | 0.0933 ± 0.016
19 | AGTAACCA | 0.0556 ± 0.031
20 | AACCACAT | 0.282 ± 0.045
21 | AGGTGTCC | -0.128 ± 0.054
22 | ACAAATGT | 0.277 ± 0.073
23 | CTTCTCCC | 0.0392 ± 0.039
24 | ATGTTATC | 0.0836 ± 0.016
25 | CATTGGCA | -0.0219 ± 0.039

Row | Sequence | PBM 8-mer E-score
26 | ATGCATTC | 0.197 ± 0.016
27 | CGTGGCCA | 0.131 ± 0.084
28 | AATCACGA | 0.0321 ± 0.13
29 | GTGTGATA | 0.161 ± 0.094
30 | ATATGTCA | 0.1 ± 0.073
31 | CTTACTAC | 0.08987 ± 0.00056
32 | CGACACCG | -0.265 ± 0.12
33 | GTATTACA | 0.245 ± 0.00083
34 | ATGCGCCA | 0.123 ± 0.11
35 | GATGTGGC | -0.117 ± 0.057
36 | ACCAGAAA | 0.0691 ± 0.0064
37 | AAAAAGGC | 0.109 ± 0.096
38 | AAACATGA | 0.187 ± 0.041
39 | CGCTTAAG | -0.0549 ± 0.15
40 | ATATTTAC | 0.23 ± 0.07
41 | ATTAAGTC | 0.2923 ± 0.0026
42 | ACACATGT | 0.359 ± 0.025
43 | TATATTAA | 0.213 ± 0.011
44 | ATAACACA | 0.181 ± 0.095
45 | AGCATGTC | 0.157 ± 0.0017
46 | AAGGACAA | -0.103 ± 0.0038
47 | AATACCAA | 0.0858 ± 0.08
48 | ACACAGAC | 0.00286 ± 0.095
49 | ATGCATGC | 0.203 ± 0.04
50 | AAACACAC | 0.132 ± 0.011

Row | Sequence | PBM 8-mer E-score
51 | AGCCGCTA | -0.263 ± 0.022
52 | TAACAAAA | 0.166 ± 0.0052
53 | GATAAAGC | 0.179 ± 0.094
54 | AGAGTGAA | -0.133 ± 0.058
55 | ATCACGTG | 0.481 ± 0.006
56 | CGTGTATC | 0.149 ± 0.028
57 | GACACCGC | -0.206 ± 0.08
58 | ACACACGT | 0.295 ± 0.028
59 | CAGGCGAC | -0.124 ± 0.082
60 | GTGCATCA | 0.0702 ± 0.089
61 | CCAGAATA | -0.0319 ± 0.024
62 | AAGCTGGC | -0.176 ± 0.06
63 | CACGTGGA | 0.4856 ± 0.0019
64 | CCAATTCA | 0.237 ± 0.0091
65 | AGCACAAT | 0.0982 ± 0.029
66 | GACATGTC | 0.163 ± 0.042
67 | ACATGCTC | 0.272 ± 0.0055
68 | ACAACACG | 0.261 ± 0.034
69 | AAAAGTAC | 0.155 ± 0.029
70 | CAGGTGCG | -0.186 ± 0.068
71 | ACCCAGCT | -0.00912 ± 0.022
72 | CCCTGGCG | -0.198 ± 0.061
73 | TAAAGTAA | 0.05 ± 0.016
74 | AACCACGA | 0.198 ± 0.016
75 | ATGCATGG | 0.156 ± 0.079

Row | Sequence | PBM 8-mer E-score
76 | AACAATAT | 0.252 ± 0.089
77 | TCATTGCA | 0.0909 ± 0.036
78 | AGGTTTTG | 0.0094 ± 0.025
79 | AAATGATA | 0.197 ± 0.029
80 | CAACACGC | 0.195 ± 0.0099
81 | CTCCTAAC | 0.24 ± 0.12
82 | CCATGTCC | -0.0654 ± 0.065
83 | CACCTGGC | 0.0136 ± 0.041
84 | GCCCACCC | 0.206 ± 0.017
85 | AGGACGAT | 0.0538 ± 0.14
86 | CCCGCCCC | 0.285 ± 0.14
87 | CTATGTTA | 0.16 ± 0.052
88 | ATTTCTAC | 0.247 ± 0.043
89 | GCATTACA | 0.133 ± 0.049
90 | AGTCACAC | 0.0956 ± 0.0018
91 | GCACATAC | 0.0278 ± 0.096
92 | CTGACACA | -0.0349 ± 0.034
93 | AGTGTCAA | 0.122 ± 0.14
94 | TGTGGAAA | 0.249 ± 0.072
95 | TGGTAAAA | 0.0895 ± 0.03
96 | GAATTATA | 0.128 ± 0.074
97 | CAGCGTAG | 0.0168 ± 0.0028
98 | CGCAATGC | -0.0961 ± 0.12
99 | ACGCGCGT | 0.246 ± 0.012
100 | CACGCGTC | 0.266 ± 0.016

Row | Sequence | PBM 8-mer E-score
101 | CTACACTC | -0.0808 ± 0.031
102 | AATCGCCG | -0.197 ± 0.032
103 | TCGGTTCA | -0.0182 ± 0.1
104 | AACGCGTG | 0.222 ± 0.068
105 | ATAGCAGG | -0.0492 ± 0.15
106 | ACATGAAC | 0.0506 ± 0.02
107 | ATATTATA | 0.309 ± 0.018
108 | AGAAGTAA | 0.154 ± 0.0017
109 | ACGTGACG | 0.321 ± 0.039
110 | AACGACGA | -0.113 ± 0.23
111 | CTCGTTCC | -0.0941 ± 0.0052
112 | CTAGCTCC | -0.117 ± 0.094
113 | GTCGTCCA | -0.159 ± 0.064
114 | AGTAAACG | 0.0125 ± 0.018
115 | GCTCACGA | 0.0957 ± 0.066
116 | GCTGCGAC | -0.219 ± 0.069
117 | AGGCCAAA | -0.0704 ± 0.025
118 | CTGGATAA | -0.0145 ± 0.043
119 | AATGTGGA | 0.0921 ± 0.085
120 | AACGTGCG | 0.188 ± 0.037
121 | CACACGTA | 0.0918 ± 0.056
122 | AGGAGATA | 0.0677 ± 0.065
123 | CACGCGGA | 0.351 ± 0.014
124 | ACGACATG | 0.0526 ± 0.047
125 | CTCAAGAG | -0.266 ± 0.032

Row | Sequence | PBM 8-mer E-score
126 | ACAGGCGA | -0.138 ± 0.092
127 | AATGTGTC | 0.0393 ± 0.0075
128 | ACATATAG | 0.0953 ± 0.059
129 | CTAGCGCC | -0.283 ± 0.024
130 | ATCACATG | 0.37 ± 0.017
131 | CGGCAGTA | -0.142 ± 0.064
132 | AAAGTATT | 0.118 ± 0.043
133 | CAAGCATA | 0.104 ± 0.034
134 | ACGGGGAG | 0.0661 ± 0.065
135 | CTAATATA | 0.203 ± 0.012
136 | CCTGATGA | -0.114 ± 0.085
137 | ATACGCAG | -0.0132 ± 0.082
138 | CTCGAATA | -0.174 ± 0.064
139 | CCTCCCCA | 0.258 ± 0.065
140 | AAGTGAGT | 0.0792 ± 0.0081
141 | AAAACATA | 0.0863 ± 0.034
142 | ACATGCGA | 0.141 ± 0.025
143 | AATAGAGT | 0.0159 ± 0.021
144 | CTGTTTAC | 0.0925 ± 0.099
145 | CTGCCGGA | -0.102 ± 0.082
146 | AAGTATAC | 0.246 ± 0.014
147 | AGACGTAG | 0.0572 ± 0.041
148 | ATTGTCTC | -0.142 ± 0.088
149 | AAACAAAT | 0.275 ± 0.05
150 | ACCTTCCC | -0.0595 ± 0.1

Row | Sequence | PBM 8-mer E-score
151 | ATATGTAC | 0.0738 ± 0.0056
152 | CATGCTCA | 0.281 ± 0.034
153 | GGCTATAA | -0.0145 ± 0.049
154 | CACATAAA | 0.106 ± 0.099
155 | AGATAATA | 0.131 ± 0.045
156 | CAAAACAA | 0.129 ± 0.06
157 | AATGCTTA | 0.194 ± 0.036
158 | AATCACGT | 0.399 ± 0.04
159 | ACAGCGTG | 0.235 ± 0.013
160 | CAACTACG | -0.0136 ± 0.15
161 | ACGCTAAA | -0.0749 ± 0.18
162 | ATTATATA | 0.125 ± 0.052
163 | CTTGTTGC | 0.124 ± 0.046
164 | ACTAGTAA | 0.256 ± 0.1
165 | AATACAAA | 0.288 ± 0.024
166 | CCGCAATC | -0.0997 ± 0.03
167 | CATCATTC | -0.011 ± 0.044
168 | ACGTGAAG | 0.0785 ± 0.02
169 | GTTGTCTA | 0.224 ± 0.094
170 | CATAATCA | 0.101 ± 0.028
171 | ACCATGCT | 0.277 ± 0.028
172 | TCTAATAA | 0.272 ± 0.069
